PubChem BioAssay (EPA / NIEHS)
Where “and” joins values, the source holds several entries; their conditions need not be identical. Identical values can stand only once. Records with an inconclusive call do not appear. Where a structure was tested more than once in an assay, its records may differ in their call. Calls of active or inactive are those of the source. How the source made its calls: active means hit-call score of the fitted dose curve at least 0.9, where 1 is the maximum; inconclusive means response in the unintended direction; inactive means score below 0.9.

How the values were obtained:
[1] = ATG_XTT_Cytotoxicity: Cytotoxicity Assessment in the Attagene TRANS-FACTORIAL HepG2 Assay (AID 2283584)
In short: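 Cells: human HepG2, transiently transfected with MRTU reporter constructs. Exposure 24 h. Readout: XTT, cell number. Baseline/neg ctrl DMSO; loss-of-signal scored.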

[2] = TOX21_p53_BLA_p2_viability: Viability Assessment in the Tox21 HCT-116 p53 Agonism Beta-lactamase Assay, Phase 2 (AID 2283591);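 further: compound exposure lasted 16 h at 37 °C; actives lower the ATP signal meaning cytotoxicity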
In short: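 Cytotoxicity readout: CellTiter-Glo ATP luminescence, 30 min at room temperature, after the beta-lactamase read. Cells were HCT116 exposed 16 h at 37C to compounds pin-transferred at 217-fold dilution from DMSO stocks.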

[3] = target: Cellular tumor antigen p53 (Homo sapiens) (UniProt P04637); assay: TOX21_p53_BLA_p3_ratio: Tox21 HCT-116 p53 Agonism Beta-lactamase Assay, Ratio, Phase 3 (AID 2283596)
In short: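 HCT116 p53-bla cells (4000/well) given compound in DMSO (217-fold dilution) after 5 h, incubated 16 h at 37C. CCF4-AM substrate 2 h at room temperature; 460/530 nm emission ratio, gain fitted against DMSO.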

[4] = TOX21_p53_BLA_p4_viability: Viability Assessment in the Tox21 HCT-116 p53 Agonism Beta-lactamase Assay, Phase 4 (AID 2283597);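 further: hits lower the luminescence signal meaning cytotoxicity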
In short: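 Cells plated, 5 h pre-incubation; DMSO compounds pinned (217-fold dilution); 16 h, 37C/5% CO2; CCF4-AM 2 h RT; CellTiter-Glo 30 min RT; luminescence read.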

[5] = TOX21_p53_BLA_p5_viability: Viability Assessment in the Tox21 HCT-116 p53 Agonism Beta-lactamase Assay, Phase 5 (AID 2283600)
In short: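 4000 cells/well; 5 h pre-incubation; DMSO compounds pin-transferred, 217-fold dilution; 16 h, 37C/5% CO2; CCF4-AM 2 h RT; CellTiter-Glo 30 min RT; luminescence.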

[6] = target: Cellular tumor antigen p53 (Homo sapiens) (UniProt P04637); assay: TOX21_p53_BLA_p4_ratio: Tox21 HCT-116 p53 Agonism Beta-lactamase Assay, Ratio, Phase 4 (AID 2283601)
In short: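 Signal is the blue/green (460nm/530nm) ratio of cleaved versus uncleaved CCF4-AM substrate, read after 2 h substrate loading. Cells were HCT116 carrying the p53-responsive beta-lactamase reporter, dosed 16 h at 37C, 5% CO2; CellTiter-Glo measured in parallel.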

[7] = target: Cellular tumor antigen p53 (Homo sapiens) (UniProt P04637); assay: TOX21_p53_BLA_p2_ratio: Tox21 HCT-116 p53 Agonism Beta-lactamase Assay, Ratio, Phase 2 (AID 2283592)
In short: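 HCT116 p53-bla; 4000 cells/well; 5 h pre-incubation; cpd in DMSO, 217-fold dilution; 16 h 37C/5% CO2; CCF4-AM 2 h RT; Ex 405, Em 460/530 ratio; DMSO = baseline; positive fitting direction.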

[8] = TOX21_p53_BLA_p3_viability: Viability Assessment in the Tox21 HCT-116 p53 Agonism Beta-lactamase Assay, Phase 3 (AID 2283593);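 further: cells exposed to compound for 16 h before reading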
In short: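 Cellular ATP was quantified by CellTiter-Glo luminescence, read after 30 min at room temperature. Beforehand, HCT116 cells (4000/well) received compound 5 h post-seeding, 217-fold diluted from DMSO, then incubated 16 h at 37C.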

[9] = target: Cellular tumor antigen p53 (Homo sapiens) (UniProt P04637); assay: TOX21_p53_BLA_p5_ratio: Tox21 HCT-116 p53 Agonism Beta-lactamase Assay, Ratio, Phase 5 (AID 2283599)
In short: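 Beta-lactamase reporter ratio (blue 460 nm over green 530 nm, 405 nm excitation) after 2 h CCF4-AM loading, in HCT-116 cells exposed 16 h at 37 C to compounds pinned at 217-fold dilution. Increases relative to DMSO baseline scored.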

Measured: AC50

Chain of Cellular tumor antigen p53 (Homo sapiens) (P04637 whole entry, looked up): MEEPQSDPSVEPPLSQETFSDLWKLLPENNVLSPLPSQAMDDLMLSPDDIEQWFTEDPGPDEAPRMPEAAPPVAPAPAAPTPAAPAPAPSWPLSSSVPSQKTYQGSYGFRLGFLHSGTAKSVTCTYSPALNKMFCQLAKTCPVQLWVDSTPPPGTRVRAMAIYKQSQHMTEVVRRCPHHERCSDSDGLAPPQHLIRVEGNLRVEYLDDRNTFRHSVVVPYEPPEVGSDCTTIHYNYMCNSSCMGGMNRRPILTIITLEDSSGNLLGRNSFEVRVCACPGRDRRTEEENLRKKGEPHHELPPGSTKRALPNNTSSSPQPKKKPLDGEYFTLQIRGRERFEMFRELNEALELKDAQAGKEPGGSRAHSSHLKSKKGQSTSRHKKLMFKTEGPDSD

COc1ccc(N=Nc2cc(C)c(N=Nc3ccc(S(=O)(=O)O)cc3)cc2OC)cc1
not listed: [7] | [8] | [9]
inactive: all other assays above

CS(C)=O
not listed: [2]
inactive: all other assays above

Cc1occc(=O)c1OC(=O)C(C)C
inactive: [1] | [7] | [8] | [3]

CC(C=O)Cc1ccc(C(C)(C)C)cc1 (configuration not stated)
not listed: [2]
inactive: all other assays above

CCCOC(=O)c1c(Cl)c(Cl)c(Cl)c(Cl)c1C(=O)OCCC
inactive: [1] | [7]

C=CCCC(=O)/C=C/C1C(C)=CCCC1(C)C (configuration not stated)
not listed: [3] | [7] | [8]
inactive: all other assays above

C[Si](C)(C)O[Si](C)(C)C
not listed: [2]
inactive: all other assays above

CCCCC(CC)C(=O)OC(C)C (configuration not stated)
not listed: [4] | [7] | [8]
inactive: all other assays above

OC[C@H]1O[C@@H](Oc2ccc(O)cc2)[C@H](O)[C@@H](O)[C@@H]1O
not listed: [2]
inactive: all other assays above

C=CCOC(=O)CCCCCC
inactive: [1] | [2] | [3] | [4] | [6]

CN(C)CCOC(C)(c1ccccc1)c1ccccn1 (configuration not stated)
not listed: [2] | [8]
inactive: all other assays above

ON=C1CCCCC1
not listed: [2] | [8] | [9]
inactive: all other assays above

CC(=O)C(C)O (configuration not stated)
not listed: [2] | [5]
inactive: all other assays above

CC1=NN(c2ccc(S(=O)(=O)O)cc2)C(=O)C1
inactive: [1] | [7] | [3] | [9] | [5]

CCCCSCCCC
inactive: [1] | [2] | [3] | [9] | [5]

CC(=O)NCCO
inactive: [1] | [7] | [3] | [4] | [5]

CCC(C)=O
inactive: [1] | [2] | [4]

O=C1CCCC=CCCCCCCCCCC1
inactive: [1] | [7] | [3] | [4]

CCCC(C)C(O)CC (configuration not stated)
not listed: [2] | [5] | [9]
inactive: all other assays above

CCCCC(CC)(CO)CO
not listed: [2] | [3] | [4]
inactive: all other assays above

C=COCCOCCOC=C
inactive: [1] | [2] | [3] | [4] | [6]

CCc1ccc(O)c(OC)c1
inactive: [1] | [8] | [9]

CCCCC1CCC(O)CC1 (configuration not stated)
active: [9] 83.6 µM
inactive: [1] | [7] | [3] | [5]

Cc1cc(S(=O)(=O)O)ccc1N=Nc1c(O)ccc2ccccc12
inactive: [1] | [3] | [4] | [5]

Oc1c(Cl)cc(Cl)c(Cl)c1Cc1c(O)c(Cl)cc(Cl)c1Cl
active: [2] 9.14 µM and 38.7 µM | [3] 19.5 µM and 446 nM and 1.07 µM | [4] 36.9 µM and 49.3 µM and 1.62 µM | [9] 13.8 µM and 26.4 µM and 18.6 µM | [6] 42.2 µM and 43.5 µM and 6.65 µM
inactive: [2] | [5]

CC[N+](C)(CC)CC
inactive: [1] | [9] | [6]

CS(=O)(=O)c1ccc(C2=C(c3ccccc3)C(=O)OC2)cc1
inactive: [1] | [5] | [6]

CC(=O)O[C@H]1C[C@@H]2CC[C@@]1(C)C2(C)C
inactive: [1] | [7] | [3] | [9] | [5]

C1=CC2C3C=CC(C3)C2C1 (configuration not stated)
not listed: [1]
inactive: all other assays above

O=C(O)c1cc(C(=O)O)cc([N+](=O)[O-])c1
inactive: [1] | [6]

COC(=O)Nc1ccc(Cl)c(Cl)c1
not listed: [1]
inactive: all other assays above

C=CC(=O)OCCC#N
inactive: [1] | [8] | [9] | [5] | [6]

CCCC(C)=O
not listed: [1]
inactive: all other assays above

CC(C)(CO)[C@@H](O)C(=O)NCCC(=O)O
inactive: [1] | [7] | [3] | [9] | [6]

N#Cc1ccc(CC(=O)c2cccc(C(F)(F)F)c2)cc1
inactive: [1] | [3] | [9] | [5] | [6]

CCCCCCC(CO)CCCC (configuration not stated)
inactive: [1] | [7] | [3] | [9] | [6]

Cc1ccc(S(N)(=O)=O)cc1
inactive: [1] | [7] | [3] | [9] | [6]

CC1CC(O)CC(C)(C)C1 (configuration not stated)
not listed: [1]
inactive: all other assays above

COS(=O)(=O)O
inactive: [1] | [5] | [6]

CC1=CC[C@@]23C[C@@H]1C(C)(C)[C@@H]2CC[C@H]3C
inactive: [1] | [5]

CCCCCCCC(=O)OCCCCCC
inactive: [1] | [8] | [5] | [6]

CCCCCCCCSCCO
inactive: [2]

O=C(O)COCC(=O)O
inactive: [1] | [3] | [5] | [6]

CCCSc1ccc2nc(NC(=O)OC)[nH]c2c1
active: [7] 336 nM and 247 nM | [3] 394 nM and 199 nM | [9] 373 nM and 193 nM | [6] 339 nM and 175 nM
inactive: [2] | [8] | [4] | [5]

COCCc1ccc(OCC(O)CNC(C)C)cc1 (configuration not stated)
inactive: [1] | [7] | [3] | [9] | [6]

CCN(CC)C(=O)N(CC)CC
inactive: [1] | [8] | [3] | [4] | [5]

OCC(O)c1ccccc1 (configuration not stated)
inactive: [1] | [8] | [4] | [9] | [6]

CCCC(=O)OCCc1ccccc1
inactive: [1] | [3] | [9] | [6]

O=C(O)c1cccnc1C(=O)O
inactive: [1] | [3] | [9] | [5]

CCc1ccc(O)cc1
not listed: [1] | [6]
inactive: all other assays above

CCC1(C)NC(=O)NC1=O (configuration not stated)
inactive: [2] | [7] | [8]

O=C(O)CCCCCCCCCCCC(=O)O
not listed: [1] | [6]
inactive: all other assays above

CCCC(=O)C(CC)Sc1ccoc1C (configuration not stated)
not listed: [2] | [7] | [9]
inactive: all other assays above

C=C(C)C(=O)OCC(CC)(COC(=O)C(=C)C)COC(=O)C(=C)C
not listed: [1] | [5] | [6]
inactive: all other assays above

CCc1cc(C(C)(C)C)c(O)c(C(C)(C)C)c1
not listed: [1]
inactive: all other assays above

O=[N+]([O-])c1cccc(Cl)c1
inactive: [1] | [3] | [9] | [6]

CC(C)Nc1nc(N)nc(Cl)n1
inactive: [1] | [6]

COc1ccccc1[N+](=O)[O-]
inactive: [2] | [7] | [3] | [9] | [6]

[O-]n1ccccc1=S.[O-]n1ccccc1=S.[Zn+2]
active: [2] 14.3 µM [middle of 4 runs] | [7] 33.8 µM [middle of 4 runs] | [3] 35.7 µM [middle of 4 runs] | [4] 15.4 µM [middle of 4 runs] | [9] 24.8 µM [middle of 4 runs] | [5] 19.1 µM [middle of 4 runs] | [6] 21.1 µM [middle of 4 runs]

CCOc1ccc(NC(=O)CC(C)O)cc1 (configuration not stated)
not listed: [1] | [9]
inactive: all other assays above

CN1CCOCC1
not listed: [1] | [4] | [8]
inactive: all other assays above
